Measurements from PubChem BioAssay (Tox21).
Active and inactive are the calls of the source. Where a call stands in place of a potency, no number is given. Calls come from the whole dose curve; as a rule, active = well fitted curve in the direction sought with a large enough effect in the signal ratio in the repeat runs (not every such curve was filed as active); inconclusive = weak or mixed curves, or effect the other way; inactive = no such curve, though single readings can be large or run the other way; the % refers to the signal ratio.

biological target: Estrogen receptor (Homo sapiens) (UniProt P03372); test: qHTS assay to identify small molecule antagonists of the estrogen receptor alpha (ER-alpha) signaling pathway (AID 743069); conditions: HEK293 ER-alpha-UAS-bla, beta-lactamase ratio, antagonist mode; series mostly up to 69.4 µM
Procedure, shortened: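 HEK293 cells stably carrying an ER-alpha-UAS-bla beta-lactamase reporter were pre-cultured overnight in 2% charcoal-stripped FBS medium. Test compounds in DMSO were added together with 17beta-estradiol for 18 hr at 37C. Read-out was fluorescence after 2 hr with LiveBLAzer B/G FRET substrate at room temperature.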
Potency is the fitted concentration of half-maximal effect.

Chain of Estrogen receptor (Homo sapiens) (P03372 whole entry, looked up): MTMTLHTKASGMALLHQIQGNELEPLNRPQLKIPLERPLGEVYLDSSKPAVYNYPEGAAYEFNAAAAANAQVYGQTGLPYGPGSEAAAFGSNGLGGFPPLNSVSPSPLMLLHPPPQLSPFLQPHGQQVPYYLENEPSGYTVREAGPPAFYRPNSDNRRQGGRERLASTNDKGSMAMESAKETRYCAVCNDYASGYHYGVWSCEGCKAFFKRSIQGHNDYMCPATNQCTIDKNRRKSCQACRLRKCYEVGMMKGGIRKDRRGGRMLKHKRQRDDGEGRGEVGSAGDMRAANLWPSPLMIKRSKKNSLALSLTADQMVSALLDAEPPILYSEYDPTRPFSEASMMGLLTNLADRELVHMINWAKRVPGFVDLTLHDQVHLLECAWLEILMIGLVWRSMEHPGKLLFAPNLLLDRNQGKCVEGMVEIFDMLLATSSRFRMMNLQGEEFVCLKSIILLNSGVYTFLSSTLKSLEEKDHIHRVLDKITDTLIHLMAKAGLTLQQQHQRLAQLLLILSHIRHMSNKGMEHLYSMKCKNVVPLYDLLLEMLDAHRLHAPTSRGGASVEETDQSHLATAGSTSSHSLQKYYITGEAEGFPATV

For `COc1ccc2cc(S(=O)(=O)N[C@H](CC(=O)N[C@H](Cc3ccc(CN4[C@H](C)CCC[C@@H]4C)cc3)C(=O)N(C)C(C)C)c3ccc4c(c3)OCO4)ccc2c1`, which Potency is on record?
Its Potency is “inactive”.

`Cc1cc(=O)oc2cc(O)ccc12` was tested. Which Potency did it give?
The Potency was “inactive”.

With `CN1[C@@H]2CC(OC(=O)[C@H](CO)c3ccccc3)C[C@H]1[C@@H]1O[C@@H]12` (stereo not given in full) as the molecule, how does the Potency read?
Its Potency is “inactive”.

How did the Potency turn out when `O=C(Nc1ncc([N+](=O)[O-])s1)c1cccs1` was run?
The Potency was “inactive”.

With `CC(=O)CCC(=O)O` as the molecule, how does the Potency read?
Its Potency is “inactive”.

For `NC(=O)n1c(O)c(C(=O)c2cccs2)c2cc(Cl)ccc21`, which Potency is on record?
Its Potency is 21.3 µM [inconclusive] (active).

How did the Potency turn out when `C=C(C)C(=O)OCC(C)O` (stereo not given) was run?
The Potency was “inactive”.

For `Cc1c(C(=O)O)c(O)cc2c1C(=O)c1c(O)c([C@@H]3O[C@H](CO)[C@@H](O)[C@H](O)[C@H]3O)c(O)c(O)c1C2=O`, which Potency is on record?
The Potency was “inactive”.

How did the Potency turn out when `NC(=O)c1cccnc1` was run?
The Potency was “inactive”.

`COc1ccc(OC(F)(F)F)cc1CN[C@H]1CCCN[C@H]1c1ccccc1` was tested. Which Potency did it give?
The Potency was “inactive”.

With `O=S1(=O)OC(c2ccc(O)cc2)(c2ccc(O)cc2)c2ccccc21` as the molecule, how does the Potency read?
Its Potency is “inactive”.

For `CCc1nc(N)nc(N)c1-c1ccc(Cl)cc1`, which Potency is on record?
The Potency was “inactive”.

How did the Potency turn out when `CN(N=O)C(=O)N[C@@H]1[C@@H](O)[C@H](O)[C@@H](CO)O[C@@H]1O` was run?
Its Potency is “inactive”.

How did the Potency turn out when `NC1CCCCC1` was run?
The Potency was “inactive”.

How did the Potency turn out when `C=CCc1ccc(O)c(OC)c1` was run?
Its Potency is “inactive”.
